Results: PubChem BioAssay (NCATS)
“And” between values parts separate entries of the source, which are not always exact repeats. Equal entries are not always repeated. Inconclusive results are not listed. Entries that show only a call come without a potency. A structure can be active in one record and inactive in another. The source made the active and inactive calls. Calls follow the shape of the dose curve; as a rule, active = well fitted inhibition curve with a large enough effect; inconclusive = small, poorly fitted or top-dose-only effect; inactive = flat fitted curve, though single readings scatter.

These molecules were tested on MCC-26 (assay: qHTS assay to identify novel small-molecules to repurpose for Merkel cell carcinoma treatment (AID 1296009; also: nearly all actives have a fitted effect of over 60% in size)). Conditions: MCC and control cell lines, CellTiter-Glo viability, 72 h; series mostly up to 46 µM; activity change, negative = cytotoxicity: at the top concentration.
Text: MCC is a rare and aggressive neuroendocrine skin cancer with limited treatment options. Approximately 80% of MCCs have the Merkel cell polyomavirus (MCPyV) DNA integrated into the host genome (virus-positive: VP-MCC) and viral oncogenes drive oncogenesis. The remaining MCCs are virus-negative (VN-MCC) and are caused by UV mutagenesis. To identify novel treatments for VP-MCC and/or VN-MCC we screened three VP-MCC cell lines (WAGA, MKL-1, MKL-2), three VN-MCC cell lines (MCC-13, MCC-26, UISO), and four immortalized, non-transformed control cell lines (HaCaT, HEK293T, CRL7250, NIH-3T3) against ~2,400 compounds in the NCGC Pharmaceutical Collection (NPC) and ~1,900 compounds in the Mechanism Interrogation PlatE (MiPE). Using cell viability as a readout (CellTiter-Glo assay) we found both overlapping and distinct drugs that can be repurposed for the treatment of VP-MCC and VN-MCC.
A high-throughput screen was conducted in 1536-well white flat bottom plates (Corning) on a Kalypsys robotic system. Cell lines WAGA, MKL-1, MKL-2, MCC-13, MCC-26, UISO, HaCaT, HEK293T, CRL7250, and NIH-3T3 were screened against 2 small molecule annotated drug libraries NPC and MIPE in dose response (8 and 11 pt. respectively) measuring cell viability after 72 hours of incubation. […] A 1,536 pintool (Kalypsys) was used to transfer 23 nL of compound in DMSO to the 1,536-well assay plates. After 72 hr incubation at 37 degree celsius, 2.5 uL of CellTiter-Glo (Promega) was dispensed into each well using a BiorapTR. Plates were incubated at room temperature for 10 min, transferred to a ViewLux (PerkinElmer) and the luminescence was recorded using an exposure time of 2 seconds. Relative luminescence units (RLUs) were normalized to in-plate controls (no cells as a positive (cytotoxicity) control, DMSO as negative control) and the normalized data was processed using NCATS in-house software.
Potency is read from the fitted curve at half-maximal effect.

| Structure (SMILES) | Potency | activity change, negative = cytotoxicity |
| --- | --- | --- |
| COc1ccccc1OCC(O)COC(N)=O (stereo not given) | inactive |  |
| CCC(C)(C)c1ccc(CC(C)CN2C[C@@H](C)O[C@@H](C)C2)cc1 (stereo not given in full) | inactive |  |
| NC(=O)c1cccnc1 | inactive |  |
| COCCCOc1cc(C[C@@H](C[C@H](N)[C@@H](O)C[C@H](C(=O)NCC(C)(C)C(N)=O)C(C)C)C(C)C)ccc1OC | inactive |  |
| NC1(c2ccc(-c3nc4ccn5c(=O)[nH]nc5c4cc3-c3ccccc3)cc2)CCC1 | inactive |  |
| C1CCC(C(CC2CCCCN2)C2CCCCC2)CC1 (stereo not given) | 21.1 µM (active) and inactive |  |
| CCCN[C@H]1CCc2nc(N)sc2C1 | inactive |  |
| OC(Cn1cncn1)(Cn1cncn1)c1ccc(F)cc1F | inactive |  |
| NS(=O)(=O)c1cc2c(cc1Cl)NC(C(Cl)Cl)NS2(=O)=O (stereo not given) | inactive |  |
| CNC(=O)c1cc(Oc2ccc(NC(=O)Nc3ccc(Cl)c(C(F)(F)F)c3)cc2)ccn1 | inactive |  |
| CCn1cc(C(=O)O)c(=O)c2cc(F)c(N3CCN(C)CC3)cc21 | inactive |  |
| CNCC[C@H](Oc1cccc2ccccc12)c1cccs1 | inactive |  |
| CCN(C)C(=O)Oc1cccc([C@H](C)N(C)C)c1 | inactive |  |
| Nc1nc(N)nc(-c2cc(Cl)ccc2Cl)n1 | inactive |  |
| CC(C)(C)NC(=O)[C@H]1CC[C@H]2[C@@H]3CC[C@H]4NC(=O)C=C[C@]4(C)[C@H]3CC[C@]12C | inactive |  |
| S=P(N1CC1)(N1CC1)N1CC1 | inactive |  |
| CC(=O)Oc1ccccc1C(=O)Nc1ncc([N+](=O)[O-])s1 | inactive |  |
| CCN1CCCC1CNC(=O)c1cc(S(N)(=O)=O)ccc1OC (stereo not given) |  | -6.78% (inactive) |
| CCCCc1oc2ccc(NS(C)(=O)=O)cc2c1C(=O)c1ccc(OCCCN(CCCC)CCCC)cc1 |  | -1.67% (inactive) |
| Cc1oc(=O)oc1CN1CCN(c2cc3c(cc2F)c(=O)c(C(=O)O)c2n3C(C)S2)CC1 (stereo not given) | inactive |  |

| Structure (SMILES) | Potency | activity change, negative = cytotoxicity |
| --- | --- | --- |
| CC(C)C[C@H](NC(=O)[C@H](CCc1ccccc1)NC(=O)CN1CCOCC1)C(=O)N[C@@H](Cc1ccccc1)C(=O)N[C@@H](CC(C)C)C(=O)[C@@]1(C)CO1 | 105 nM (active) |  |
| O=S(=O)(c1cccc2cnccc12)N1CCCNCC1 | inactive |  |
| CNS(=O)(=O)CCc1ccc2[nH]cc(C3CCN(C)CC3)c2c1 | inactive |  |
| Cc1cc(NS(=O)(=O)c2ccc(N)cc2)no1 | inactive |  |
| OCc1ccc(-c2nn(Cc3ccccc3)c3ccccc23)o1 |  | -9.6% (inactive) |
| CC(C)(C#N)c1cc(Cn2cncn2)cc(C(C)(C)C#N)c1 |  | 5.73% (inactive) |
| CC(C)C1CCC(C(=O)N[C@H](Cc2ccccc2)C(=O)O)CC1 (stereo not given in full) | inactive |  |
| Nc1nc(N)c2nc(CNc3ccc(C(=O)NC(CCC(=O)O)C(=O)O)cc3)cnc2n1 (stereo not given) |  | -0.493% (inactive) |
| CC(C)OC(=O)OCOP(=O)(CO[C@H](C)Cn1cnc2c(N)ncnc21)OCOC(=O)OC(C)C | inactive |  |
| C[C@@H](CN1CC(=O)NC(=O)C1)N1CC(=O)NC(=O)C1 | inactive |  |
| CCc1c2c(nc3ccc(OC(=O)N4CCC(N5CCCCC5)CC4)cc13)-c1cc3c(c(=O)n1C2)COC(=O)[C@]3(O)CC | 16800 nM (active) |  |
| CN1CCCC(n2nc(Cc3ccc(Cl)cc3)c3ccccc3c2=O)CC1 (stereo not given) | inactive and 11.8 µM (active) |  |
| Cc1nnc(C(=O)NC(C)(C)c2nc(C(=O)NCc3ccc(F)cc3)c(O)c(=O)n2C)o1 | inactive |  |
| CC[C@H](C)C(=O)O[C@H]1C[C@@H](C)C=C2C=C[C@H](C)[C@H](CC[C@@H]3C[C@@H](O)CC(=O)O3)[C@H]21 |  | -10.6% (inactive) |
| CCOc1cc(N)c(Cl)cc1C(=O)NCC1CN(Cc2ccc(F)cc2)CCO1 (stereo not given) | inactive |  |
| CCN(CC)CC#CCOC(=O)C(O)(c1ccccc1)C1CCCCC1 (stereo not given) |  | -7% (inactive) |
| CN(C)CCc1c[nH]c2ccc(C[C@H]3COC(=O)N3)cc12 | inactive |  |
| O=c1oc2c(O)c(O)cc3c(=O)oc4c(O)c(O)cc1c4c23 | inactive |  |
| O=S(=O)(O)CCS | inactive |  |
| CN(CCOc1ccc(CC2SC(=O)NC2=O)cc1)c1ccccn1 (stereo not given) | inactive |  |
